For 1 compound, Potency, outcome and max response results are on record in PubChem BioAssay (NCATS).

The structures appear in SMILES notation. Several values for one entry are separate records, joined by “and”; a condition that tells them apart may be missing. Equal values may be shown once. Results filed as inconclusive are left out. Activity calls are given as the source filed them. Unless noted, the call rests on the fitted dose curve; in most records, active means well fitted curve in the direction sought with a large enough effect; inconclusive means small, poorly fitted or top-dose-only effect, or another doubt; inactive means no such curve, though single readings can be large; an effect the other way counts as inactive or inconclusive.

Assay [1] can be described thus: Cell Viability - LYMP2-025 (AID 976).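 Further: series mostly up to about 92 µM; plate controls were DMSO only for no effect and tetraoctylammonium bromide control for full effect.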 The method, boiled down: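 Luminescent ATP readout after 24 hr treatment of a human lymphoblastoid line (LYMP2-025, 2500 cells/well, 37 C). Reagent developed 30 min at room temperature; AC50 fitted with the Hill equation.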
Assay [2] in a line: Cell Viability - LYMP2-002 (AID 977).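 Further: series mostly up to about 92 µM; plate controls were DMSO only for no effect and 92 µM tetraoctylammonium bromide for full effect.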 The method, boiled down:
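Human lymphoblastoid cells (2500/well) in complete medium were preincubated 5 hr at 37 C, then exposed to compounds for 24 hr at 37 C. Intracellular ATP was read by CellTiter-Glo luminescence; AC50 came from Hill-equation concentration-response fits.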

Assay [3] is described as follows: Cell Viability - LYMP2-006 (AID 978). Further: series mostly up to about 92 µM; on the % scale 0 is the no-effect control and ±100 the full control effect; nearly all actives have a fitted effect of over 60% in size. The method, boiled down:
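Potency values are Hill-fit AC50s for decreases in intracellular ATP (CellTiter-Glo luminescence). LYMP2-006 lymphoblastoid cells, 2500 per well, were exposed to compound in complete culture medium for 24 hr at 37 C.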

Assay [4] can be described thus: Cell Viability - LYMP2-007 (AID 979).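 Further: cells exposed to compound for 24 h before reading; 0% = DMSO only and the negative end = 92 µM tetraoctylammonium bromide; nearly all actives have a fitted effect of over 60% in size.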 Summed up: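 Measured via luciferase-based ATP quantitation: lymphoblastoid cells, 24 hr compound exposure at 37 C, AC50 from Hill fits.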
A short description of assay [5]: Cell Viability - LYMP2-008 (AID 980). Further: on the % scale 0 is the no-effect control and ±100 the full control effect; nearly all actives have a fitted effect of over 60% in size. The method, boiled down: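 Measured: ATP-dependent luminescence, proportional to viable cell number, in human lymphoblastoid cells treated 24 hr with compound in complete culture medium. Values are AC50s from Hill-equation modelling of qHTS titrations.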
Assay [6] is described as follows: Cell Viability - LYMP2-010 (AID 981). Further: on the % scale 0 is the no-effect control and ±100 the full control effect; nearly all actives have a fitted effect of over 55% in size. Summed up:
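This 24 hr viability screen uses LYMP2-010 lymphoblastoid cells, quantifies ATP via luciferase luminescence, and derives AC50 from Hill fits of qHTS concentration-response data.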

Assay [7] is described as follows: Cell Viability - LYMP2-012 (AID 982).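 Further: cellular ATP by luciferase luminescence where a drop means cytotoxicity; cells exposed to compound for one day before reading; 0% = DMSO only and full loss = 92 µM tetraoctylammonium bromide; nearly all actives have a fitted effect of over 55% in size.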
Assay [8] can be described thus: Cell Viability - LYMP2-014 (AID 983).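 Further: series mostly up to about 92 µM; plate controls were DMSO only for no effect and 92 µM tetraoctylammonium bromide for full effect; nearly all actives have a fitted effect of over 50% in size.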 The method, boiled down:
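Quantitative HTS in lymphoblastoid cells: 24 hr compound exposure, then CellTiter-Glo ATP luminescence. Positive control was tetraoctylammonium bromide, 6.4pM to 92 uM.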

The nature of assay [9]: Cell Viability - LYMP2-016 (AID 984). Further: on the % scale 0 is the no-effect control and ±100 the full control effect; nearly all actives have a fitted effect of over 55% in size. Summed up:
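Cytotoxicity was scored by luminescent ATP content (CellTiter-Glo) after 24 h compound exposure at 37 C of a human lymphoblastoid line at 2500 cells/well. Concentration-response data were fitted to the Hill equation for AC50.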

The nature of assay [10]: Cell Viability - LYMP2-018 (AID 985).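 Further: plate controls were DMSO only for no effect and tetraoctylammonium bromide at 92 µM for full effect; nearly all actives have a fitted effect of over 50% in size.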 The method, boiled down:
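In this qHTS viability assay, cells are treated for 24 hr and cellular ATP is quantified by luciferase-based luminescence, with tetraoctylammonium bromide as positive control.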

Assay [11] in a line: Cell Viability - LYMP2-020 (AID 986).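 Further: series mostly up to about 92 µM; plate controls were DMSO only for no effect and tetraoctylammonium bromide at 92 µM for full effect; nearly all actives have a fitted effect of over 55% in size.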 Summed up:
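Cells at 2500 per well receive a 24 hr compound exposure at 37 C. Viability is measured as ATP-dependent luciferase luminescence, with AC50 modeled from qHTS concentration-response curves.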

The nature of assay [12]: Cell Viability - LYMP2-022 (AID 987). The method, boiled down:
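In this qHTS cytotoxicity screen, compound titrations were incubated 24 hr at 37 C with human lymphoblastoid cells in complete medium. Luciferase-based ATP luminescence provided the viability signal.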

Assay [13] can be described thus: Cell Viability - LYMP2-024 (AID 988).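 Further: plate controls were DMSO only for no effect and 92 µM tetraoctylammonium bromide for full effect; nearly all actives have a fitted effect of over 60% in size.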 The method, boiled down: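 Cells at 2500 per well received compound for 24 hr after a 5 hr settling period. Viability was scored by CellTiter-Glo luminescence, with AC50 from Hill fits.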
Assay [14] can be described thus: Cell Viability - LYMP2-026 (AID 989). Further: on the % scale 0 is the no-effect control and ±100 the full control effect; nearly all actives have a fitted effect of over 50% in size. Summed up:
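Acute toxicity screen in complete culture medium, with 24 hr compound exposure at 37 C. Viability read as cellular ATP via luciferase reaction, with tetraoctylammonium bromide (6.4pM to 92 uM) as positive control.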

Assay [15] can be described thus: Cell Viability - LYMP1-002 - Assay at 40 hr (AID 994). The method, boiled down:
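Concentration-dependent ATP loss after 40 hr treatment at 37 C defined toxicity; AC50 values were obtained by fitting the standard Hill equation.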

Assay [16] can be described thus: qHTS Assay for Identification of Small Molecule Inducers of Hypoxia Response (AID 2120; active means well fitted curve in the direction sought with a large enough effect in the signal ratio, with a control signal flat, not every such curve was filed as active; the % refers to the signal ratio; further: 0% is about no effect). Summed up:
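HRE-bla ME-180, 2500 cells/well, 0.5% dialyzed FBS medium; cpd titration, 17 h 37 degrees C; CCF4 2.5 h RT; Ex 405, Em 460/530 ratio -> %Activity, AC50.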
(In general: qHTS replaces the single test concentration by a dilution series.)

The nature of assay [17]: qHTS assay for small molecule antagonists of peroxisome proliferator-activated receptor delta signaling (AID 588535; active means well fitted inhibition curve with a large enough effect in the signal ratio, with a control signal flat, not every such curve was filed as active; the % refers to the signal ratio;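 on max response: cells co-treated with a PPAR-delta agonist as stimulator during compound exposure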). The conditions noted are these: HEK293T PPARd-UAS-bla, beta-lactamase FRET ratio, 18 h; 460 nm channel. The method, boiled down:
(§1)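 Antagonist-mode qHTS using GeneBLAzer PPAR-delta-UAS-bla HEK293T cells; compound exposure 18 hrs at 37 C over a titration. Ratiometric CCF4 fluorescence at 460/530 nm; concentration-response points fitted to the Hill equation.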

Assay [18] addresses Peroxisome proliferator-activated receptor delta (Homo sapiens) (UniProt Q03181). The description is as above. Summed up:
as §1

The target in assay [19] is Thyroid hormone receptor beta (Homo sapiens) (UniProt P10828). Briefly: qHTS assay for small molecule agonists of thyroid hormone receptor beta signaling (AID 588545; calls by dose curve). Summed up: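 Agonist activity was read as beta-lactamase CCF4 fluorescence (405 ex, 460/530 em), scaled between DMSO (0%) and 10 nM T3 (100%), then Hill-fitted for EC50 and efficacy. HEK 293 TR-UAS-bla cells in 2% charcoal/dextran FBS medium were exposed 18 h at 37 C.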

Assay [20] in a line: qHTS assay for small molecule antagonists of retinoid X receptor alpha signaling (AID 588546; active means well fitted inhibition curve with a large enough effect in the signal ratio, with a control signal flat, not every such curve was filed as active; the % refers to the signal ratio;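 further: cells stimulated with 9-cis-retinoic acid as agonist; on the % scale 0 is the no-effect control and ±100 the full control effect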). The conditions noted are these: HEK293T RXRa-UAS-bla, beta-lactamase ratio, antagonist mode; measured here: W530 green channel, cytotoxicity proxy. Summed up:
(§2)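 Beta-lactamase reporter inhibition, read as CCF4 fluorescence ratio (ex 405, em 460/530 nm) after 2 h at RT. HEK293T UAS-bla cells, 2500/well, were stimulated with 9-cis-RA at 500 or 100 nM final alongside test compound for 18 h at 37 C.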

Assay [21] has as its target Retinoic acid receptor RXR-alpha (Homo sapiens) (UniProt P19793). The assay is described as above. The conditions noted are these: HEK293T RXRa-UAS-bla, beta-lactamase ratio, antagonist mode. The method, boiled down: as §2
The target in assay [22] is Voltage-gated inwardly rectifying potassium channel KCNH2 (Homo sapiens) (UniProt Q12809). Briefly: qHTS Assay for Small Molecule Inhibitors of the Human hERG Channel Activity (AID 588834).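 Further: top concentration of the series differs between compounds; on the % scale 0 is the no-effect control and ±100 the full control effect; lower thallium flux fluorescence means stronger hERG block; nearly all actives have a fitted effect of over 50% in size.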 Summed up:
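hERG block measured as reduced thallium-dye (FluxOR) fluorescence after stimulation buffer addition, read over 2 min. Cells were hERG-BacMam-transduced U2OS exposed to compound ~10 min […]; concentration-response fitted with Hill equation for AC50.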

Voltage-gated inwardly rectifying potassium channel KCNH2 (Homo sapiens), sequence (Q12809 whole entry, looked up): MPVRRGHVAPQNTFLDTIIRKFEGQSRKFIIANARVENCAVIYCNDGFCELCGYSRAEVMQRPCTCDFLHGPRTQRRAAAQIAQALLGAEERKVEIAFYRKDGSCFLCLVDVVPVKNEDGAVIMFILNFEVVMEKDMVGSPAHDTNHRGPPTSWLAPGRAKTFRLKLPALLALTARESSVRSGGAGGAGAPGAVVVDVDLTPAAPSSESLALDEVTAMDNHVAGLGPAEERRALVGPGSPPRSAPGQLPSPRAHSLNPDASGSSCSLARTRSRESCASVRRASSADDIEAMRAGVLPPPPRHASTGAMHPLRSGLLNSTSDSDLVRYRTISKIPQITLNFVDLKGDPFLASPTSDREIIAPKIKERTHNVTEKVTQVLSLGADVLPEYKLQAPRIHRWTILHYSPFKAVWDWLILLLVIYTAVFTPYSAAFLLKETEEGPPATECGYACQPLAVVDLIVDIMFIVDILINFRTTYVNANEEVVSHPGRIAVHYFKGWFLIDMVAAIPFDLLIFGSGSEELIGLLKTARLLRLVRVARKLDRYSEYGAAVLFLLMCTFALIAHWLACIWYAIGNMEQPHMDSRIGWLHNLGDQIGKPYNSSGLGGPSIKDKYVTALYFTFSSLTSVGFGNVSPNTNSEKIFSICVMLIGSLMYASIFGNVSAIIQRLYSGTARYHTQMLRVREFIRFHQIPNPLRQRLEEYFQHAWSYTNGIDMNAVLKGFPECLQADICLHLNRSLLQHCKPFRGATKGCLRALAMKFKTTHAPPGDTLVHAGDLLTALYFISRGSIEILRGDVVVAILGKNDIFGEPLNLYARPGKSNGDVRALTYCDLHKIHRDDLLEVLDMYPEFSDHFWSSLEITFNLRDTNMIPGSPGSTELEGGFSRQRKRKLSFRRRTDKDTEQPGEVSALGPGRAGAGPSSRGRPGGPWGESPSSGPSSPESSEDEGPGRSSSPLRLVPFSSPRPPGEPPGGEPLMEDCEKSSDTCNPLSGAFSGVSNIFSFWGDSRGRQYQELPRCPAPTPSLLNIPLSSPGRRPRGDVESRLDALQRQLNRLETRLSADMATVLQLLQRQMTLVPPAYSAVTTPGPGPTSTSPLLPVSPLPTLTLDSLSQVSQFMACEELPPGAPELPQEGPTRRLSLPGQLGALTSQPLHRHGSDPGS
Retinoic acid receptor RXR-alpha (Homo sapiens), sequence (P19793 whole entry, looked up): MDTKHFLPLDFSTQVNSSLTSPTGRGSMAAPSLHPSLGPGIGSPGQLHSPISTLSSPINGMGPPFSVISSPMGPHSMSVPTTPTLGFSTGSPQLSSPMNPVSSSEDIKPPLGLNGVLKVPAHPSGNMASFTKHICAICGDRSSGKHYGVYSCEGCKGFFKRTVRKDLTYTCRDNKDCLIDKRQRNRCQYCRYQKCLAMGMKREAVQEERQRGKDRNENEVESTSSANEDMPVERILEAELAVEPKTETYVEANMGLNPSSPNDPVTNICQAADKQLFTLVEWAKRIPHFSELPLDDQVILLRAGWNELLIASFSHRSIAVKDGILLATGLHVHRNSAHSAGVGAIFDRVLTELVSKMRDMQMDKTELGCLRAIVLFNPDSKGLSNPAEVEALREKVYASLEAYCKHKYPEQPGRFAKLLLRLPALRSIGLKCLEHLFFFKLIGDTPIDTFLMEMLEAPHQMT
Peroxisome proliferator-activated receptor delta (Homo sapiens), sequence (Q03181 whole entry, looked up): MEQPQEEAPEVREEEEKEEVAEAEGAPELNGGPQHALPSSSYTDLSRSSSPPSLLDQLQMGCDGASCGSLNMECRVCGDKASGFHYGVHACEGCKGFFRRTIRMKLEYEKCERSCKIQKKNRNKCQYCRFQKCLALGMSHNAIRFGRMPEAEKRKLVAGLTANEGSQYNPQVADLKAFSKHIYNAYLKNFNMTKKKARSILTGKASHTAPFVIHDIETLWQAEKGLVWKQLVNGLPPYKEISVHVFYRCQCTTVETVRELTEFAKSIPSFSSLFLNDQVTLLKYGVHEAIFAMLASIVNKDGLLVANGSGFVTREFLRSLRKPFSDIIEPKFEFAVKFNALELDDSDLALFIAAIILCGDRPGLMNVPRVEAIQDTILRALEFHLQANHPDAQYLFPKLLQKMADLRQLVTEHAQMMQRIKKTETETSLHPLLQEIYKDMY
Thyroid hormone receptor beta (Homo sapiens), sequence (P10828 whole entry, looked up): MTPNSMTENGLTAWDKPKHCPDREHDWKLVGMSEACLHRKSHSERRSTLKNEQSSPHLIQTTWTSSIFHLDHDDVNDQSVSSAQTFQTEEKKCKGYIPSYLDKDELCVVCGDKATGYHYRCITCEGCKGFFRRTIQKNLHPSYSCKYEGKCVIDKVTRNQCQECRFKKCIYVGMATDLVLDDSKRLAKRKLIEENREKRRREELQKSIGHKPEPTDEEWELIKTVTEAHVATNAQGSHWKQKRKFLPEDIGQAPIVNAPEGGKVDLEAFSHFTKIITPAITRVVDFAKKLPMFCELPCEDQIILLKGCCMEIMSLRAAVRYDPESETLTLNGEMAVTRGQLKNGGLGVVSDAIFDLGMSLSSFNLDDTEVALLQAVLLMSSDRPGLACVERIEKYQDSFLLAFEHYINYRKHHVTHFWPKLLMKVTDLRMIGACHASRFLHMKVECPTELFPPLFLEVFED

As for `CCCCCCCCCCCC(=O)O`, the Potency result in [1], in [2], in [3], in assay [4], in assay [5] and in [6] was “inactive” each time. The Potency entry in [7], in assay [8], in assay [9], in assay [10], in [11] and in assay [12] was “inactive” in each case. The Potency result in assay [13], in assay [14], in assay [15], in assay [18] and in [22] was “inactive” in each case. Besides, the compound was classed as inactive in [16] and in [19]. The max response in assay [17] is 12.5%; in [20], 24.4% and 28.8%; in assay [21] it was -14.3% (inactive) and -10.1% (inactive).
